{"source": "PubChem BioAssay AID602396", "about": "(The Scripps Research Institute Molecular Screening Center, 2012)", "note": "The campaign covered roughly 360,000 compounds. About 460 (0.13%) were called active. Shown is part of a subset that was picked to be rich in actives. A number with no mark means an inactive call.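 Rule for the calls: active = inhibition above the mean inhibition of all tested compounds plus 3 SD (cut at about 73% in these data); inactive = the rest.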"}
{"biological_target": "Nuclear receptor subfamily 5 group A member 2 (Homo sapiens) (UniProt O00482)", "sequence (O00482 whole entry, looked up)": "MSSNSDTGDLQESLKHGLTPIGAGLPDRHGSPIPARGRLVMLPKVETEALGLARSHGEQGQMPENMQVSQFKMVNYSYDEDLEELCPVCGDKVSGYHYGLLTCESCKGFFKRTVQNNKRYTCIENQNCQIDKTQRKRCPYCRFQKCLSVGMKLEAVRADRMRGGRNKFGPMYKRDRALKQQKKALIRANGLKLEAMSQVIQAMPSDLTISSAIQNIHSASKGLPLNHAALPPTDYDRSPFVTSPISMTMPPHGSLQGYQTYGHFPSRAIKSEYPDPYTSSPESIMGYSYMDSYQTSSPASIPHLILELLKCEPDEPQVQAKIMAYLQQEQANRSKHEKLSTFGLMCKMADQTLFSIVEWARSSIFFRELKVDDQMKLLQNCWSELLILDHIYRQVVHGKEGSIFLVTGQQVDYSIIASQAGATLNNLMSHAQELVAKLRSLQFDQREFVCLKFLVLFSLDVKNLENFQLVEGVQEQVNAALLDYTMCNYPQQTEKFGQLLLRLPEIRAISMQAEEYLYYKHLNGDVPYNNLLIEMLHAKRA", "experiment": "reduction of NR5A2-driven StAR reporter activity – cell-based, luminescence, HEK293T, StAR-luciferase reporter, primary screen (AID 602396);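 note: 0% = DMSO wells and 100% = reporter-only cells lacking LRH-1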", "details": "LRH-1 transfected, 24 h, at 3.6 µM, hits give high values"}
{"smiles": "Cc1cn([C@H]2C[C@H](O)[C@@H](CNC(=O)[C@H](N)Cc3cccnc3)O2)c(=O)[nH]c1=O", "inhibition": "2.03%"}
{"smiles": "COC(=O)C1=NN(c2ccccc2)C2C(=O)N(c3ccccc3OC)C(=O)C12", "note": "(centres undefined)", "inhibition": "10%"}
{"smiles": "COc1ccc(Cl)cc1NS(=O)(=O)c1cccc(C(=O)NCC2CCCO2)c1", "note": "(centres undefined)", "inhibition": "10.9%"}
{"smiles": "CCN(CC)S(=O)(=O)c1cccc(C(=O)NCC(=O)OCC(=O)NCc2ccccc2)c1", "inhibition": "1.85%"}
{"smiles": "C/C=C(/C)C(=O)O[C@@H]1c2cc3c(c4c2[C@@]2(CO4)C(=O)C(OC)=C(OC)C=C2C[C@@H](C)[C@H]1C)OCO3", "inhibition": "8.2%"}
{"smiles": "CCCNC(=O)C1(C)CCCN(C(=O)c2cccc(OC(C)=O)c2C)C1", "note": "(centres undefined)", "inhibition": "-0.02%"}
{"smiles": "Cc1ccc(-c2noc(C3CCCN(C(=O)c4cccc(Cl)c4)C3)n2)o1", "note": "(centres undefined)", "inhibition": "-49.4%"}
{"smiles": "CCC(C)(C)NC(=O)C(c1cccn1C)N(Cc1ccc(C)cc1)C(=O)Cn1nnc2ccccc21", "note": "(centres undefined)", "inhibition": "22.9%"}
{"smiles": "COc1ccc(S(=O)(=O)N2CCCCC2)cc1NC(=O)C1CC(=O)N(c2ccc3c(c2)OCCO3)C1", "note": "(centres undefined)", "inhibition": "8.99%"}
{"smiles": "C[n+]1cc(-c2ccccc2)oc1-c1ccccc1", "inhibition": "-30.6%"}
{"smiles": "COc1ccc(Cn2c(-c3ccc(Cl)cc3)c[n+]3ccccc23)cc1", "inhibition": "-37.2%"}
{"smiles": "Cc1ccc(S(=O)(=O)N2CC[C@H]3[C@@H](C2)C(=O)C[C@@H](c2ccccc2)N3S(=O)(=O)c2ccc(C)cc2)cc1", "inhibition": "-11.8%"}
{"smiles": "C=CCn1c2ccccc2c2nnc(SCc3[nH]c(=O)[nH]c3C(=O)CCCCC(=O)OCC)nc21", "inhibition": "9.39%"}
{"smiles": "COc1ccc(SC[C@H](Cc2ccccc2)N2CCN(CCc3ccccc3)CCC2=O)cc1", "inhibition": "-6.85%"}
{"smiles": "O=C(NNC(=O)c1cnccc1C(F)(F)F)c1ccc(Cl)cc1", "inhibition": "-7.32%"}
{"smiles": "CCCCCCCCn1c2c(c(=N)c3c1CCC3)CCCC2", "inhibition": "89.8% (active)"}
{"smiles": "CC(C)CCC(=O)Nc1cc(S(=O)(=O)N2CCOCC2)ccc1N1CCCC1", "inhibition": "6.05%"}
{"smiles": "CCn1c(C)nc2c1C(=O)c1ccccc1C2=O", "inhibition": "-4.55%"}
{"smiles": "CCCCCN(C(=O)NC(=O)Nc1cccc(C)c1C)S(C)(=O)=O", "inhibition": "-7.26%"}
{"smiles": "O=S(=O)(c1ccc(F)cc1)N1CCN(Cc2ccccc2C(F)(F)F)CC1", "inhibition": "10.2%"}
{"smiles": "COCCCN1C(=O)C(=O)/C(=C(/O)c2ccc(S(=O)(=O)N3CCOCC3)cc2)C1c1ccc(F)cc1", "note": "(centres undefined)", "inhibition": "9.93%"}
{"smiles": "CCC1=NN(C(=O)Cc2ccc([N+](=O)[O-])cc2)C(O)(c2ccc(Br)cc2)C1", "note": "(centres undefined)", "inhibition": "-7.24%"}
{"smiles": "C=CCn1c(C)cc(C2=NNC(=NCC)SC2)c1C", "inhibition": "84.2% (active)"}
{"smiles": "COC1=CC(=O)OC(C)(c2ccccc2)C1", "note": "(centres undefined)", "inhibition": "-28%"}
